Measurements reported in PubChem BioAssay (Tox21).
Inconclusive results are not listed. Unmarked numbers belong to inactive results. Active and inactive are the calls of the source. The call rests on the fitted dose curve; in most records, active means well fitted activation curve with a large enough effect in the repeat runs; inconclusive means weak or mixed curves; inactive means no such curve, though single readings can be large or run the other way.

Each compound was assayed against Aryl hydrocarbon receptor (Homo sapiens) (UniProt P35869) (assay: qHTS assay to identify small molecule that activate the aryl hydrocarbon receptor (AhR) signaling pathway (AID 743085; further: nearly all actives have a fitted effect of over 15% in size;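 on activation: HG2L7.5c1 human HepG2 liver cells with stably integrated DRE-driven firefly reporter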)). Conditions: HepG2 AhR-luc (HG2L7.5c1), luciferase, 24 h; series mostly up to 70.3 µM; activation: at the top concentration.
From the text: U.S. Tox21 Program National Center for Advancing Translational Sciences [NCATS] NIH Chemical Genomics Center [NCGC] U.S. Environmental Protection Agency [EPA] National Institutes of Environmental Health Sciences [NIEHS] National Toxicology Program [NTP] U.S. Food and Drug Administration [FDA] Tox21 Assay overview: The Aryl hydrocarbon Receptor (AhR), a member of the family of basic helix-loop-helix transcription factors, is crucial to adaptive responses to environmental changes. AhR mediates cellular responses to environmental pollutants such as aromatic hydrocarbons through induction of phase I and II enzymes but also interacts with other nuclear receptor signaling pathways. A cell based HepG2-AhR-luc assay (HG2L7.5c1 cell line, developed by Dr. Michael S. Denison, University of California at Davis, was used to assess the activation of AhR. HepG2 (human hepatocellular carcinoma) cells were stably transfected with an Ah receptor-responsive firefly luciferase reporter gene plasmid containing 20 dioxin responsive elements and luciferase reporter gene. Increased luciferase activity can be used to identify the compounds that induce AhR activation.
Tox21 Assay Protocol Summary: 4000 cells in 5 uL/well were dispensed into white wall/solid bottom 1536-well plates using a Multidrop Combi (Thermo Fisher Scientific Inc., Waltham, MA) dispenser. After the assay plates were incubated at 37C for 5 h, 23 nL of compound or DMSO vehicle was transferred to the assay plates by a pintool station (Kalypsys, San Diego, CA). The plates were incubated at 37C for 24 hr. After 1 ul/well of CellTiter-Fluor reagent (Promega, Madison, WI) was added into the assay plates using a Flying Reagent Dispenser (FRD) (Aurora Discovery, CA), the assay plates were incubated at 37C for 30 min. The fluorescence intensity in the plates was measured using a ViewLux plate reader (PerkinElmer, Shelton, CT), followed by the addition of 4 uL of ONE-Glo Luciferase Assay reagent (Promega) using an FRD (Aurora Discovery). After the assay plates were incubated at room temperature for 30 min, luminescence intensity was measured using a ViewLux plate reader (Perkin Elmer).
On the % scale 0 is the no-effect control and ±100 the full control effect; potency means the concentration at half of the fitted maximal effect.

Aryl hydrocarbon receptor (Homo sapiens), sequence (P35869 whole entry, looked up): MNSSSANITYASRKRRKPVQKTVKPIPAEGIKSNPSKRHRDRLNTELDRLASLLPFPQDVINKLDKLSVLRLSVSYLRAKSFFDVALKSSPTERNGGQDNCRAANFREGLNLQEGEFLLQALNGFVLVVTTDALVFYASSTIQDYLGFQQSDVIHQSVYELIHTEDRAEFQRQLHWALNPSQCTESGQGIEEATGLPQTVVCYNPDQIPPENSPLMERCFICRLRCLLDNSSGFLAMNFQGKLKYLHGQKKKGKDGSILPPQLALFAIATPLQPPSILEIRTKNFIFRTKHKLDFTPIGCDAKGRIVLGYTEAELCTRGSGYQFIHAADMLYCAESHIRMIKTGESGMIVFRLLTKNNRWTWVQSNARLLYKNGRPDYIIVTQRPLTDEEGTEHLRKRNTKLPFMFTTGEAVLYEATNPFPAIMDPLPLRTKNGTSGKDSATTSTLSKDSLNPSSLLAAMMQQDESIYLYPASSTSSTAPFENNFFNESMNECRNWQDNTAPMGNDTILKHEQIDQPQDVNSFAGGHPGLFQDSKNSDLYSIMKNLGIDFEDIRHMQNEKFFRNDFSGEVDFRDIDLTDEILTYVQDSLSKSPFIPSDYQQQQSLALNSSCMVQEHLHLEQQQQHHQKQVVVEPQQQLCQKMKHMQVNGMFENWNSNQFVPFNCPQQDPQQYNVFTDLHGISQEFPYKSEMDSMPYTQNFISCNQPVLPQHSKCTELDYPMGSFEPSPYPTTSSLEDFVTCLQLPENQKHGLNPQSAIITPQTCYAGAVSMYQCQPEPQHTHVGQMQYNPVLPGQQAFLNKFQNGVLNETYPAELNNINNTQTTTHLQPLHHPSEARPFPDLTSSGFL

Row | SMILES | activation | Potency
1 | C=CCn1c(=O)n([C@@H]2O[C@H](CO)[C@@H](O)[C@H]2O)c2nc(N)[nH]c(=O)c21 | -1.6% | –
2 | CCN(CC)S(=O)(=O)c1ccc(C(=O)O)cc1 | -0.0414% | –
3 | O=C1C(CCS(=O)c2ccccc2)C(=O)N(c2ccccc2)N1c1ccccc1 (stereo not given) | -1.54% [at 32.5 µM] | –
4 | O=C(O)c1ccccc1S | 0.375% | –
5 | CN(C)CCn1nnnc1SCC1=C(C(=O)O)N2C(=O)[C@@H](NC(=O)Cc3csc(N)n3)[C@H]2SC1 | -0.337% [at 32.5 µM] | –
6 | O=C(O)c1cccc(C(=O)O)n1 | 0.655% | –
7 | CC(C)(O)c1ccccc1 | 0.0179% | –
8 | CCO[Si](C)(OCC)OCC | 2.09% | –
9 | Nc1ccn(C2CO[C@H](CO)O2)c(=O)n1 (stereo not given in full) | -2.56% | –
10 | CC(=O)NC(Cc1ccccc1)C(=O)O (stereo not given) | -3.77% | –
11 | C[N+](C)(C)CC[N+]1(C)Cc2c(Cl)c(Cl)c(Cl)c(Cl)c2C1 | 0.183% | –
12 | C(=C(c1ccccc1)c1ccccc1)c1ccccc1 | 3.78% | –
13 | C=CCSCC1Nc2cc(Cl)c(S(N)(=O)=O)cc2S(=O)(=O)N1 (stereo not given) | -2.67% | –
14 | NC1CCN(c2cccc(Cl)n2)CC1 | -3.57% | –
15 | CCO[Si](CCCN=C=O)(OCC)OCC | -1.3% | –
16 | CCCCCCCCCCCCCCCCCC(=O)OCCCCCCCCCCCCCC(C)C | -1.37% | –
17 | CCCCCCCCCCCl | -0.105% [at 95 µM] | –
18 | COC(=O)C1=C(C)NC(C)=C(C(=O)OCC(C)=O)C1c1ccccc1[N+](=O)[O-] (stereo not given) | – | 8.41 µM (active)
19 | C1=C\CC/C=C\CC/C=C\CC/1 | -0.301% | –
20 | C=C(C)[C@@H]1CCC2=CC(=O)C[C@@H](C)[C@]2(C)C1 | -1.36% | –

Row | SMILES | activation | Potency
21 | CO | – | inactive
22 | Cn1ccc2cc3c(cc21)CCN3C(=O)Nc1cccnc1 | – | 0.335 µM (active)
23 | Cc1cc(C)cc(OCC2CNC(=O)O2)c1 (stereo not given) | 0.833% | –
24 | O=C(O)Cc1cc(I)c(Oc2cc(I)c(O)c(I)c2)c(I)c1 | -1.32% | –
25 | COc1cc(CCC(C)=O)ccc1O | 3.49% | –
26 | C=CC(=O)OCCCCCC | -0.444% | –
27 | CC(=O)c1ccc(C)cc1 | -0.258% | –
28 | COCCOC(=O)CC#N | -0.0076% | –
29 | CC(C)[N+](C)(C)CC(O)COc1cccc2ccccc12 (stereo not given) | -0.824% | –
30 | CCN1CCCC(OC(=O)C(c2ccccc2)c2ccccc2)C1 (stereo not given) | -0.133% [at 32.5 µM] | –
31 | CCC(=O)/C=C/c1ccc(OC)cc1 | 4.53% | –
32 | C[C@H]1O[C@@H](n2cc(F)c(=O)[nH]c2=O)[C@H](O)[C@@H]1O | -0.295% | –
33 | COc1cccc(OC)c1 | -0.613% | –
34 | CC1(C)SC(C)(C)SC(C)(C)S1 | 1.42% | –
35 | CCc1cc(S(=O)(=O)O)c2cc(C(C)C)cccc1-2 | 1.52% | –
36 | Nc1nc2c(ncn2CCC(CO)CO)c(=O)[nH]1 | -1.38% | –
37 | CCCCCCOC(=O)c1ccccc1O | 4.96% | –
38 | CCCC(C)C(=O)O (stereo not given) | -0.545% | –
39 | CCOC(=O)Nc1ccc2c(c1)N(C(=O)CCN1CCOCC1)c1ccccc1S2 | 6.43% [at 32.5 µM] | –
40 | COCc1ccc(COC)cc1 | 0.536% | –
